Measurements taken from PubChem BioAssay (NCATS).
Inconclusive results are not listed. Calls of active or inactive are those of the source. Calls come from the whole dose curve; as a rule, active = well fitted curve in the direction sought with a large enough effect; inconclusive = small, poorly fitted or top-dose-only effect, or another doubt; inactive = no such curve, though single readings can be large; an effect the other way counts as inactive or inconclusive.

Assays:
[1] = molecular target: Rap guanine nucleotide exchange factor 3 (Homo sapiens) (UniProt O95398); assay: Confirmatory qHTS for antagonist of cAMP-regulated guanine nucleotide exchange factor 3 (EPAC1) (AID 1645880); note: nearly all actives have a fitted effect of over 55% in size; note: potency is the fitted concentration of half-maximal effect
Procedure, shortened: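 Nucleotide exchange uses 100 nM EPAC1, 250 nM RAP1B-BODIPY-GDP and 50 uM GDP, with compounds in a concentration-titration series. After 5 min at room temperature, fluorescence (480 nm ex/540 nm em) is read every 5 min for 30 min. Data are normalized to control ATA and DMSO.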

[2] = molecular target: Rap guanine nucleotide exchange factor 3 (Homo sapiens) (UniProt O95398); assay: Confirmatory qHTS for agonist of cAMP-regulated guanine nucleotide exchange factor 3 (EPAC1) (AID 1645881); note: nearly all actives have a fitted effect of over 75% in size; note: potency is the fitted concentration of half-maximal effect;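 for activation: EPAC1 catalysed release of BODIPY-GDP from Rap1B seen as fluorescence loss; 100% = effect of cAMP agonist control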
[3] = molecular target: Rap guanine nucleotide exchange factor 4 (Homo sapiens) (UniProt Q8WZA2); assay: Confirmatory qHTS for agonist of cAMP-regulated guanine nucleotide exchange factor 4 (EPAC2) (AID 1645884);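 note: nucleotide exchange releases bodipy-GDP from Rap1 and this lowers its fluorescence; nearly all actives have a fitted effect of over 65% in size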; note: potency is the fitted concentration of half-maximal effect; for activation: % is set by controls: 0 for no effect and ±100 for the full control effect
[4] = molecular target: Rap guanine nucleotide exchange factor 4 (Homo sapiens) (UniProt Q8WZA2); assay: Confirmatory qHTS for antagonist of cAMP-regulated guanine nucleotide exchange factor 4 (EPAC2) (AID 1645885); note: nearly all actives have a fitted effect of over 25% in size; note: potency is the fitted concentration of half-maximal effect; for activity change, negative = inhibition: % is set by controls: 0 for no effect and ±100 for the full control effect
[5] = molecular target: Rap guanine nucleotide exchange factor 3 (Homo sapiens) (UniProt O95398); assay: Counterscreen qHTS for antagonist of cAMP-regulated guanine nucleotide exchange factor 3 (EPAC1) (AID 1645888);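 note: fluorescence loss as bound BODIPY-GDP is released from Rap1B; % of control where 0% means no effect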
Procedure, shortened: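 Rap1B-BODIPY-GDP 250 nM + GDP 50 uM; cpds 7-pt, final 9.74 nM–152 uM (activator mode) or from 7.32 nM upwards (inhibitor mode); RT; FI 480/540 nm at 5 and 30 min, then ± cAMP, reread.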

Rap guanine nucleotide exchange factor 4 (Homo sapiens), sequence (Q8WZA2 whole entry, looked up): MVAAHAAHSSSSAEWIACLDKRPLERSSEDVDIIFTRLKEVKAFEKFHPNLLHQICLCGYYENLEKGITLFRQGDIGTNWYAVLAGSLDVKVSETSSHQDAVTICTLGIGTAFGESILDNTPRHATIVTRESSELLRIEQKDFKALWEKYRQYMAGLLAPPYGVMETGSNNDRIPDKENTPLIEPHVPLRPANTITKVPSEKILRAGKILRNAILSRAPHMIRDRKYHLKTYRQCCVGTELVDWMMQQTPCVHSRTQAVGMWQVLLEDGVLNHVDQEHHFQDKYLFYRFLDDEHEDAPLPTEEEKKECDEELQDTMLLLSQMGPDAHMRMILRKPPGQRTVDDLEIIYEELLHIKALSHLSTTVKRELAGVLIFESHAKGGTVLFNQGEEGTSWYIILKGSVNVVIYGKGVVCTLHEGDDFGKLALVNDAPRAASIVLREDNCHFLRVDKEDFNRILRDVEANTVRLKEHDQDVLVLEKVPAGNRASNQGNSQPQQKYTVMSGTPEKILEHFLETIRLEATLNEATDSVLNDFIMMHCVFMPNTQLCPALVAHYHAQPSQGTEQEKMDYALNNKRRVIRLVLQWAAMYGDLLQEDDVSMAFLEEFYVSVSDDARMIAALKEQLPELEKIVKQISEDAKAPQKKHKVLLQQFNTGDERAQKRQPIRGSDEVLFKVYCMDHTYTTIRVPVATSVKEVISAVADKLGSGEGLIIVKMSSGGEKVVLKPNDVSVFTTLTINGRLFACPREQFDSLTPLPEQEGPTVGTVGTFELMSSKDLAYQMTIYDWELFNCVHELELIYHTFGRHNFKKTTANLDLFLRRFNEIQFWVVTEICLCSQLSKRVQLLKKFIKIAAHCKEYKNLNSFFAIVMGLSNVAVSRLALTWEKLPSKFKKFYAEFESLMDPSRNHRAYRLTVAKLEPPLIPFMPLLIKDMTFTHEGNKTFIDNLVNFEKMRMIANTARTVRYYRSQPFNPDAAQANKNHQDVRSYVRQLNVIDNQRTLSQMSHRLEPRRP
Rap guanine nucleotide exchange factor 3 (Homo sapiens), sequence (O95398 whole entry, looked up): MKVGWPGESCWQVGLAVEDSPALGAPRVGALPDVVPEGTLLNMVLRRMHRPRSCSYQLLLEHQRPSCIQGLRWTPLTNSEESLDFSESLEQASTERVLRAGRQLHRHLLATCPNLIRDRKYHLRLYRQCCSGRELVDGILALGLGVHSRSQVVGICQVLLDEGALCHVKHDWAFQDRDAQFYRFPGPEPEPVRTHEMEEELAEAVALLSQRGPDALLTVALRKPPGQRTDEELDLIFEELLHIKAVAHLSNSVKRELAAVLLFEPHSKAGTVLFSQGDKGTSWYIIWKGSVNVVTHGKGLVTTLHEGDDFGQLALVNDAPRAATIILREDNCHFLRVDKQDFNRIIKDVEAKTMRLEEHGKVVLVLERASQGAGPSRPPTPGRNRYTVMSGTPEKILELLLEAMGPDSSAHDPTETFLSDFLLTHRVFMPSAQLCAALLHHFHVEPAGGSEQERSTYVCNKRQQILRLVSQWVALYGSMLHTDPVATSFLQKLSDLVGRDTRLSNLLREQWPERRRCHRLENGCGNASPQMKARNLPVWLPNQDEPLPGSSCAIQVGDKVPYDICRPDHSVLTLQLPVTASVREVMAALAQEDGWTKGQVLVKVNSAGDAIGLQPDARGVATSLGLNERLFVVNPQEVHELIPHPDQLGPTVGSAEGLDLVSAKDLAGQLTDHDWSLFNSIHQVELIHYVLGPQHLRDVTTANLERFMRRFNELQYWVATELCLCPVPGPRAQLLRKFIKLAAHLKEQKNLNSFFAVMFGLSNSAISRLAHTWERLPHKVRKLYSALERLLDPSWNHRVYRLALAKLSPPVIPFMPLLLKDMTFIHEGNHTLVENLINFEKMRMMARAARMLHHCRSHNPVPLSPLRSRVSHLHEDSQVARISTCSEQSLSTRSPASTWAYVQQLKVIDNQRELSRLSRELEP

CCCN1C(=O)c2ccccc2NC1c1ccc(OC)cc1OC (stereo not given)
inactive: Potency [1] | Potency [2] | Potency [3] | Potency [4] | Potency [5]

O=C(c1ccco1)N(Cc1ccc([N+](=O)[O-])cc1)c1ccc(Cl)cc1
inactive: Potency [1] | Potency [2] | Potency [3] | Potency [4] | Potency [5]

CCOC(=O)c1cccc(NC(=O)N2CCC(CN3CCCCCC3)CC2)c1
inactive: Potency [1] | Potency [2] | Potency [3] | outcome [4] inactive [at 12.7 µM] | Potency [5]

Cc1ccc(S(=O)(=O)CC(=O)N(CCCN(C)C)c2nc3ccc(C)cc3s2)cc1
inactive: Potency [1] | Potency [2] | Potency [3] | Potency [4] | Potency [5]

COc1ccc(OC)c(-c2nc3c(C#N)c[nH]n3c2NC2CCCCC2)c1
inactive: Potency [1] | Potency [2] | Potency [3] | outcome [4] inactive [at 12.7 µM] | Potency [5]

O=C(CCNC(=O)c1ccccc1Cl)NCC(c1ccc(F)cc1)N1CCOCC1 (stereo not given)
inactive: Potency [1] | Potency [2] | Potency [3] | Potency [4] | Potency [5]

CCC1CCCCN1CCCNC(=O)c1csc2c1CCCCC2 (stereo not given)
inactive: Potency [1] | Potency [2] | Potency [3] | Potency [4] | Potency [5]

CC(C)c1ccc(NC(=O)c2ccc(Cn3nc(N4CCN(c5ccccc5)CC4)ccc3=O)o2)cc1
inactive: Potency [2] | Potency [3] | Potency [4] | Potency [5]
active: Potency [1] 84.9 µM

Cc1c(NC(=O)/C=C/c2cn(-c3ccccc3)nc2-c2ccccc2)c(=O)n(-c2ccccc2)n1C
inactive: Potency [1] | Potency [2] | activation [3] 0% [at 17.1 µM, percent relative to cAMP agonist control] | Potency [4] | activity change, negative = inhibition [5] -4.59% [at 30.8 µM]

CCOC(=O)c1c(C)[nH]c(CCC(=O)NCc2cccc(OC)c2)c1C
inactive: Potency [1] | Potency [2] | Potency [3] | Potency [4] | Potency [5]

CC1(C(=O)NS(=O)(=O)c2cccc(Cl)c2)CCN1C(=O)C1(c2ccc(Cl)cc2)CC1 (stereo not given)
active: Potency [1] 31.6 µM
inactive: Potency [2] | activation [3] 2.34% [at 17.1 µM, percent relative to cAMP agonist control] | Potency [4] | activity change, negative = inhibition [5] -16.3% [at 30.8 µM]

CC1(C(=O)NS(=O)(=O)c2ccc(Cl)s2)CCN1C(=O)C1(c2ccc(Cl)cc2)CC1 (stereo not given)
inactive: Potency [2] | activation [3] 0% [at 17.1 µM, percent relative to cAMP agonist control] | Potency [4] | activity change, negative = inhibition [5] -17.9% [at 30.8 µM]
active: Potency [1] 14.1 µM

COc1ccc(C(Sc2ccccc2)c2ccccc2)cc1OC (stereo not given)
inactive: Potency [1] | Potency [2] | Potency [3] | Potency [5]
active: Potency [4] 21.3 µM

Cc1nc(=O)c(-c2ccccc2)c(C)n1CCCCCC(=O)O
inactive: Potency [1] | Potency [2] | activation [3] 0.623% [at 17.1 µM, percent relative to cAMP agonist control] | Potency [4] | activity change, negative = inhibition [5] -38.6% [at 30.8 µM]

COc1ccc(Cl)cc1N(C)C(=O)Cc1noc2ccc(C)cc12
inactive: Potency [1] | Potency [2] | Potency [3] | Potency [4] | Potency [5]

CC1=C(C(=O)OC2CCCC2)C(c2c(Cl)cccc2Cl)CC(=O)N1 (stereo not given)
inactive: Potency [1] | Potency [2] | Potency [3] | Potency [4] | Potency [5]

Oc1ccc(/C=N/Nc2ncnc3c2ncn3Cc2ccccc2)cc1O
inactive: Potency [2] | activation [3] 4.96% [at 17.1 µM, percent relative to cAMP agonist control] | Potency [4] | activity change, negative = inhibition [5] -13.7% [at 30.8 µM]
active: Potency [1] 3.55 µM

NNc1nc2c(Cl)c(Cl)ccc2s1
inactive: Potency [1] | Potency [2] | activation [3] 7.89% [at 17.1 µM, percent relative to cAMP agonist control] | Potency [4] | activity change, negative = inhibition [5] 3.53% [at 30.8 µM]

COc1cnc(-c2ccccn2)nc1Oc1cccc(Cl)c1
active: Potency [4] 10.7 µM
inactive: Potency [1] | Potency [2] | Potency [3] | Potency [5]

CCOC(=O)C(Cc1ccc(NC(=O)/C(=C\c2ccccc2)NC(=O)c2ccccc2)cc1)N1C(=O)c2ccccc2C1=O (stereo not given)
inactive: Potency [1] | Potency [2] | Potency [3] | Potency [4] | Potency [5]

OC1(c2ccccc2)CC(c2ccccc2)c2ccccc2O1 (stereo not given)
inactive: Potency [1] | Potency [2] | activation [3] 1.28% [at 17.1 µM, percent relative to cAMP agonist control] | Potency [4] | activity change, negative = inhibition [5] -2.96% [at 30.8 µM]

O=C(NCc1ccco1)c1c[nH]c2ccc(S(=O)(=O)N3CCOCC3)cc2c1=O
inactive: Potency [1] | Potency [2] | activation [3] 7.59% [at 17.1 µM, percent relative to cAMP agonist control] | Potency [4] | activity change, negative = inhibition [5] 1.66% [at 30.8 µM]

O=C(NN1C(=O)/C(=C/c2ccc(O)c(O)c2)SC1=S)c1ccccc1
active: Potency [1] 7.57 µM
inactive: Potency [2] | Potency [3] | Potency [4] | Potency [5]

Cc1cc(=O)n(Cc2cccc(Cl)c2)c2c1c(C)nn2C
inactive: Potency [1] | Potency [2] | Potency [3] | Potency [4] | Potency [5]

COc1cc(/C=C/CNC[C@H]2O[C@@H](n3cnc4c(=O)[nH]c(N)nc43)[C@H](O)[C@@H]2O)ccc1O
inactive: Potency [1] | Potency [2] | Potency [3] | Potency [4] | Potency [5]

Cc1cccnc1NC(=O)c1ccc(S(=O)(=O)N2CC(C)OC(C)C2)cc1 (stereo not given)
inactive: Potency [1] | Potency [2] | Potency [3] | Potency [4] | Potency [5]

O=C1CC(=O)N(CCc2ccccc2)C(=O)N1CCc1ccccc1
inactive: Potency [1] | Potency [2] | Potency [3] | Potency [4] | Potency [5]

COC(CNC(=O)c1ccc2c3c(onc13)-c1ccccc1C2=O)OC
active: Potency [2] 50.1 µM | Potency [3] 100 µM
inactive: Potency [1] | Potency [4] | Potency [5]

Cc1ccc(-c2cn3c(n2)sc2cc(C(=O)NCCC4=CCCCC4)ccc23)c(C)c1
inactive: Potency [1] | Potency [2] | Potency [3] | Potency [4] | Potency [5]

Cc1ccc(S(=O)(=O)N2CCCCC2c2cccnc2)c(C)c1C (stereo not given)
inactive: Potency [1] | Potency [2] | activation [3] 14.9% [at 17.1 µM, percent relative to cAMP agonist control] | Potency [4] | activity change, negative = inhibition [5] 2.73% [at 30.8 µM]

O=C(OCC(=O)N1CCN(S(=O)(=O)c2ccc(Cl)cc2)CC1)c1cccc(OC(F)F)c1
inactive: Potency [1] | Potency [2] | activation [3] 0.331% [at 17.1 µM, percent relative to cAMP agonist control] | Potency [4] | activity change, negative = inhibition [5] -17.2% [at 30.8 µM]

COc1ccc(N2CCN(C(c3ccccc3F)c3sc4nc(-c5ccco5)nn4c3O)CC2)cc1 (stereo not given)
inactive: Potency [1] | Potency [2] | Potency [3] | Potency [4] | Potency [5]

COc1ccc(-n2c(SCC(=O)Nc3nccs3)nc3c(c2=O)SC(C)C3)cc1 (stereo not given)
inactive: Potency [1] | Potency [2] | Potency [3] | Potency [4] | Potency [5]

Cc1ccc(S(=O)(=O)N2CCC(C(=O)Nc3ccccc3N3CCCCC3)CC2)cc1C
inactive: Potency [1] | Potency [2] | Potency [3] | Potency [4] | Potency [5]

CCOc1c(OC)cccc1C(=O)NCC1(c2ccccc2)CCCC1
inactive: Potency [1] | Potency [2] | Potency [3] | Potency [4] | Potency [5]

Cc1nc2sc(C(c3cccs3)N3CCN(c4ccccc4)CC3)c(O)n2n1 (stereo not given)
inactive: Potency [1] | Potency [2] | Potency [3] | Potency [4] | Potency [5]

Cc1ccccc1C(=O)NCC(=O)N1CCN(c2ccccn2)CC1
inactive: Potency [1] | Potency [2] | activation [3] 9.91% [at 17.1 µM, percent relative to cAMP agonist control] | Potency [4] | activity change, negative = inhibition [5] -4.53% [at 30.8 µM]

CC(C)CNC(=O)c1[nH]c(C(F)(F)F)nc1-c1ccccc1
inactive: Potency [1] | Potency [2] | activation [3] 3.83% [at 17.1 µM, percent relative to cAMP agonist control] | Potency [4] | activity change, negative = inhibition [5] -17.1% [at 30.8 µM]

O=C1/C(=C/C=C/c2ccco2)SC(=S)N1NS(=O)(=O)c1ccccc1
inactive: Potency [2] | activation [3] 11.3% [at 17.1 µM, percent relative to cAMP agonist control] | Potency [4] | activity change, negative = inhibition [5] 17.5% [at 30.8 µM]
active: Potency [1] 5.62 µM

CS(=O)(=O)Nc1ccc(C2=NN(C(=O)c3cccc(F)c3)C(c3cccs3)C2)cc1 (stereo not given)
inactive: Potency [1] | Potency [2] | Potency [3] | Potency [4] | Potency [5]

Oc1ccc(C2=Nn3c(nnc3-c3ccco3)SC2)cc1O
inactive: Potency [2] | Potency [3] | Potency [4] | Potency [5]
active: Potency [1] 16.9 µM

CCCNC(=O)C1CCN(S(=O)(=O)c2ccc3[nH]c(=O)ccc3c2)CC1
inactive: Potency [1] | Potency [2] | Potency [3] | Potency [4] | Potency [5]

Cc1ccc2nc(N3C(=O)C(O)=C(C(=O)c4ccc(C)o4)C3c3cccc(O)c3)sc2c1 (stereo not given)
active: Potency [1] 37.9 µM
inactive: Potency [2] | Potency [3] | Potency [4] | Potency [5]

COc1ccc(S(=O)(=O)N2CCCCCC2)cc1C(=O)N1CCCC(C(F)(F)F)C1 (stereo not given)
inactive: Potency [1] | Potency [2] | activation [3] 2.27% [at 17.1 µM, percent relative to cAMP agonist control] | Potency [4] | activity change, negative = inhibition [5] -17.4% [at 30.8 µM]

CCOC(=O)[C@@H](NC(=O)/C=C/[C@H]1O[C@@H](n2cc(C)c(=O)[nH]c2=O)C[C@@H]1O)C(C)C
inactive: Potency [1] | Potency [2] | Potency [3] | Potency [4] | Potency [5]

O=C(Nc1cccc(Cl)c1)C1CCCN(C2=NS(=O)(=O)c3ccccc32)C1 (stereo not given)
inactive: Potency [1] | Potency [2] | Potency [3] | Potency [4] | Potency [5]

CCOc1ccc(NCc2nc3ccccc3n2CCOc2ccccc2)cc1
inactive: Potency [1] | Potency [2] | activation [3] 16.9% [at 17.1 µM, percent relative to cAMP agonist control] | Potency [4] | activity change, negative = inhibition [5] 4.92% [at 30.8 µM]

CCOc1cc(CNc2ccc(O)cc2)cc(Br)c1OCc1ccccc1
inactive: Potency [2] | Potency [3] | outcome [4] inactive [at 12.7 µM] | Potency [5]
active: Potency [1] 75.7 µM

COC(=O)c1[nH]c2cc(C)ccc2c1NC(=O)CN1CCCc2ccccc21
inactive: Potency [1] | Potency [2] | Potency [3] | Potency [4] | Potency [5]
